Source: the supplement of paper PMC6555819

Tests used:
Test in all cases: PBM binding z-score (relative to random genomic background probes); higher = stronger binding; sequences stand for … in GC…GCGATTGACAGCGTAGAATGAAGG
[1] = system: FXR:RXRa (NR concentration 270 nM, RXRa partner concentration 90 nM)
Procedure, shortened: (§1)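 Ligand-free nuclear receptor dimers were bound for 1 h to custom Agilent 4×180K protein-binding microarrays. Detection used antibodies against each partner (one per run). Binding z-scores rest on regression-normalized fluorescence, with random background probes as the reference.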

[2] = system: LXRa:RXRa (NR concentration 270 nM, RXRa partner concentration 90 nM)
Procedure, shortened: as §1

[3] = system: LXRa homodimer (NR concentration 270 nM)
Procedure, shortened: as §1

[4] = system: LXRb:RXRa (NR concentration 270 nM, RXRa partner concentration 90 nM)
Procedure, shortened: as §1

[5] = system: LXRb homodimer (NR concentration 270 nM)
Procedure, shortened: as §1

[6] = system: PPARa:RXRa (NR concentration 270 nM, RXRa partner concentration 90 nM)
Procedure, shortened: as §1

[7] = system: PPARg:RXRa (NR concentration 180 nM, RXRa partner concentration 90 nM)
Procedure, shortened: as §1

[8] = system: PPARg:RXRa 270nM:90nM, anti-RXR (NR concentration 270 nM, RXRa partner concentration 90 nM)
Procedure, shortened: as §1

[9] = system: PPARg:RXRa 30nM:10nM, anti-RXR (NR concentration 30 nM, RXRa partner concentration 10 nM)
Procedure, shortened: as §1

[10] = system: PPARg:RXRa 90nM:30nM, anti-RXR (NR concentration 90 nM, RXRa partner concentration 30 nM)
Procedure, shortened: as §1

[11] = system: PPARg:RXRa DBDmut IVT, anti-RXR (DBD mutation: RXRa K156A/R161A, NR concentration 270 nM, RXRa partner concentration 90 nM)
Procedure, shortened: as §1

[12] = system: PPARg:RXRa IVT, anti-PPARg (NR concentration 270 nM, RXRa partner concentration 90 nM)
Procedure, shortened: as §1

[13] = system: PPARg DBDmut:RXRa IVT, anti-PPARg (DBD mutation: PPARg1 K132A/R137A, NR concentration 270 nM, RXRa partner concentration 90 nM)
Procedure, shortened: as §1

[14] = system: PPARg DBDmut IVT, anti-PPARg (DBD mutation: PPARg1 K132A/R137A, NR concentration 270 nM)
Procedure, shortened: as §1

[15] = system: PPARg homodimer (NR concentration 180 nM)
Procedure, shortened: as §1

[16] = system: PXR:RXRa (NR concentration 270 nM, RXRa partner concentration 90 nM)
Procedure, shortened: as §1

[17] = system: PXR homodimer (NR concentration 270 nM)
Procedure, shortened: as §1

[18] = system: RARa:RXR (NR concentration 270 nM, RXRa partner concentration 90 nM)
Procedure, shortened: as §1

[19] = system: RARa homodimer (NR concentration 270 nM)
Procedure, shortened: as §1

[20] = system: RARb:RXRa (NR concentration 270 nM, RXRa partner concentration 90 nM)
Procedure, shortened: as §1

Sequence | PBM binding z-score [1] | PBM binding z-score [2] | PBM binding z-score [3] | PBM binding z-score [4] | PBM binding z-score [5] | PBM binding z-score [6] | PBM binding z-score [7] | PBM binding z-score [8] | PBM binding z-score [9] | PBM binding z-score [10] | PBM binding z-score [11] | PBM binding z-score [12] | PBM binding z-score [13] | PBM binding z-score [14] | PBM binding z-score [15] | PBM binding z-score [16] | PBM binding z-score [17] | PBM binding z-score [18] | PBM binding z-score [19] | PBM binding z-score [20]
GCTAGTTGGTCAGCAAAAGGTCACACACCGGTCG | 3.17 | 4.15 | 4.08 | 3.94 | 0.516 | 4.17 | 2.48 | 4.05 | 1.79 | 3.39 | 0.999 | 2.88 | -0.1 | -0.835 | 4.56 | 5.02 | 1.32 | 5.74 | 2.26 | 4.37
CCGACTGGGGCTGAAAGGTTACCATACCATCCGG | 0.294 | 0.581 | -0.00145 | 0.846 | -1.11 | 1.76 | 0.998 | 1.93 | 0.223 | 1.31 | -0.623 | -0.162 | -1.05 | -1.01 | 0.352 | 1.1 | -0.23 | 1.85 | -0.057 | 1.46
GCTTGTAGATCAAGGTTAAGAGAGACTAAGCTAA | -0.00904 | 0.508 | -0.353 | 0.119 | -0.894 | 1.36 | 0.796 | 2.03 | 0.342 | 1.44 | 1.35 | 1.01 | 0.118 | -0.183 | 0.193 | 0.187 | -0.0843 | 0.668 | -0.213 | 0.688
TCAAGTAGGTTACCAATGGGGCATTCAGCTTTCT | 0.176 | 1.6 | -0.145 | 1.17 | -0.449 | 2.16 | 2.1 | 2.92 | 3.34 | 3.02 | 6.09 | 5.24 | 0.706 | -0.182 | 0.999 | 0.326 | -0.278 | 0.518 | 0.134 | 1.27
CGTCCAAGGTCAGGGAGGTCAGTGAATGCCGAGT | 6.32 | 5.28 | 2.42 | 4.43 | 0.00503 | 5.2 | 4.29 | 4.63 | 0.9 | 3.13 | 2.94 | 3.53 | -0.257 | -1.31 | 4.71 | 6.02 | 10.3 | 5.53 | 2.15 | 5.33
CTACCAAGGTGAACAACGTCGTTGATTACTATTC | 0.772 | 0.327 | -0.307 | 0.812 | -0.301 | 1.29 | 0.69 | 0.538 | -0.133 | 0.52 | 2.88 | 2.23 | 0.00253 | 0.341 | -0.432 | 0.189 | -0.322 | 0.739 | 0.243 | 1.68
CGTCCAAGGTCAGCAGGTCAGTGTAAGCGACGTG | 5.5 | 4.05 | 0.506 | 3.05 | -0.03 | 4.91 | 4.14 | 4.68 | 1.12 | 3.01 | 2.97 | 3.67 | -0.32 | -0.582 | 2.97 | 3.74 | 0.447 | 5.09 | 1.36 | 5.35
CCGAGAAGGTTATGGGGCATTCAGGCAACGGTGA | 1.63 | 1.52 | 0.000193 | 1.24 | -0.242 | 2.89 | 1.15 | 1.75 | -0.0865 | 0.883 | 0.959 | 1.38 | -0.265 | -0.895 | 1.08 | 0.668 | 0.111 | 1.54 | -0.0567 | 2.08
TAGCCTAGGTCATGGGCCAGTATGCCACGCGAAC | 4.69 | 3.46 | 0.00314 | 2.02 | -0.474 | 4.18 | 4.02 | 3.65 | 0.999 | 2.81 | 1.9 | 3.62 | -0.369 | 0.218 | 1.49 | 1.42 | -0.923 | 2.53 | -0.739 | 3.93
TCTGTTAGTTGAAGGGCAACCGACGAGTCCGTTT | 0.758 | 0.866 | 0.374 | 0.639 | 0.983 | 0.837 | -0.0567 | 1.91 | 3.09 | 2.14 | 1.61 | 1.1 | 0.429 | 0.734 | 1.19 | 0.704 | 1.02 | 0.521 | 0.738 | 1.65
GCATATAGGCAATACAAGGTGAAAGTCCGATTGT | 0.177 | 0.0524 | -0.175 | 0.343 | -0.636 | 1.12 | 0.804 | 0.669 | 0.415 | 0.712 | 1.94 | 1.46 | 0.326 | -0.0602 | -0.222 | 0.231 | 0.012 | 0.876 | -0.301 | 0.172
ACAGACAGGTGATGAAGGTAACTCGGGCTATCAT | -0.17 | 0.107 | -0.351 | -0.291 | -0.168 | 0.0611 | 0.471 | -0.0859 | -0.0607 | -0.242 | 0.382 | 0.0218 | -0.282 | -0.148 | 0.503 | -0.0935 | 0.344 | 0.209 | 0.291 | 0.263
TCTGCTAGGTCAACGGTGGTCAGCTAATCTGCTA | 3.59 | 2.75 | -0.0402 | 1.6 | -0.0139 | 3.54 | 3.35 | 3.81 | 2.45 | 3.42 | 4.54 | 4.36 | -0.104 | -0.365 | 1.38 | 1.99 | -0.742 | 2.38 | -0.57 | 4.05
CGAACTAGGTCAATGACAGTGAATCTCCGCACGC | 3.48 | 2.25 | 0.283 | 1.56 | -0.147 | 4.35 | 6.92 | 5.8 | 2.99 | 5.2 | 7.95 | 7.88 | 1.44 | 0.0144 | 1.11 | 1.01 | 0.0387 | 1.71 | 0.201 | 3.68
ATACCAAGGTGATCGTGAGGTCGTTCATACTAAC | 2.05 | 1.58 | 1.23 | 1.4 | 0.148 | 1.53 | 0.472 | 0.354 | -0.0192 | -0.0407 | 0.587 | 1.54 | 0.827 | 0.877 | 1.15 | 3.23 | 2.03 | 2.01 | 0.612 | 1.5
